Results from PubChem BioAssay (EPA / NIEHS).
The source made the active and inactive calls. Rule for the calls: active = hit-call score of the fitted dose curve at least 0.9, where 1 is the maximum; inactive = score below 0.9.

Each molecule was assayed against Estrogen receptor (Homo sapiens) (UniProt P03372) (assay: CCTE_Deisenroth_AIME_384WELL_LUC_Shift: CCTE's 384-well Estrogen Receptor Transactivation Assay with AIME metabolic competence data shift (ERTA luciferase; difference in metabolism positive and negative), Deisenroth Lab (AID 2284041);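 note: shift is response with S9 minus without S9 so positive means metabolism raised ER signal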).
Sequence of Estrogen receptor (Homo sapiens) (P03372 whole entry, looked up): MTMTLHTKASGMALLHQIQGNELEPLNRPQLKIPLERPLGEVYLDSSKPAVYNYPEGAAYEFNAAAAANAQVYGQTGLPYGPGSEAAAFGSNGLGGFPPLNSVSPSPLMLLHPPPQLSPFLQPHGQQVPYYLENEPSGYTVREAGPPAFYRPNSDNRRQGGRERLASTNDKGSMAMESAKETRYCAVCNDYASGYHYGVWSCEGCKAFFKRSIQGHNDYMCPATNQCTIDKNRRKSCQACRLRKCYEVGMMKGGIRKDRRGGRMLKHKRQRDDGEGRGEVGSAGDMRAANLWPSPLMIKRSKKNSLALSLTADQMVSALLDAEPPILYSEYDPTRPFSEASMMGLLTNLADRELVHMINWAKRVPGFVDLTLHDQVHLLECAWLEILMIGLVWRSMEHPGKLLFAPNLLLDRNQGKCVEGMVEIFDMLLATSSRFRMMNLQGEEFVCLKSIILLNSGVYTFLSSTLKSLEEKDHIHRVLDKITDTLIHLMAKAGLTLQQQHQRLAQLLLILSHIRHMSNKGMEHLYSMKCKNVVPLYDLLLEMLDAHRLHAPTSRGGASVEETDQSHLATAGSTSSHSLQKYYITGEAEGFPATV
Protocol: CCTE_Deisenroth_AIME_384WELL (AIME metabolism assay) is a cell-based, single-readout assay that uses VM7Luc4E2, a human mammary gland/breast cell line, with measurements taken at 24 hour after chemical dosing in a 384-well plate.CCTE_Deisenroth_AIME_384WELL_LUC_Shift is one of two analysis components calculated from the CCTE_Deisenroth_AIME_384WELL assay. […] AIME is optimized to impart phase I hepatic metabolism using phenobarbital/beta-naphthoflavone induced hepatic S9 from male Sprague Dawley rats. Parent chemicals are incubated for 2 hours in the AIME assay prior to transfer to the VM7Luc ERTA assay plate. […] The metabolic curve shift response is defined as the pairwise difference between the positive (AEID 2488) and negative (AEID 2490) normalized response values at each concentration for a given chemical across replicate experiments. The pairwise differences form the basis for a concentration-response curve. Standard curve fit analysis identfiied chemicals where the calculated shift was greater than the shift-derived baseline cutoff. A positive hit designation in this endpoint indicates a significant shift trend in the positive direction for bioactivation.
The AIME procedure consists of a preparative "pre-stamping" step using a barium chloride/poly-L-lysine (PLL) solution followed by "stamping" the lid in alginate-hepatic S9 (metabolism positive) or alginate-water (metabolism negative) to form microspheres. Once stamping is completed, the AIME lids are placed in duplicate microplates (metabolism positive or negative) containing chemical solutions and incubated for two hours to facilitate metabolic reactions. The conditioned medium, containing parent chemical or metabolites, is then transferred to the cell-based VM7Luc Estrogen Receptor Transactivation Assay (ERTA) for 24 hours. A typical experimental design tests a 10-point concentration series (0.002 - 200 uM) for 8 compounds (96-well format)1 or 32 compounds (384-well format)2 in single technical replicate. AIME assay controls include trans-stilbene (bioactivated control) and ethylparaben (bioinactivated control). ERTA assay plate controls include 17-beta estradiol (positive control) and DMSO (solvent control). Experiments typically comprise a minimum of four experimental replicates (n=4).

Question: c1ccc2c(c1)ccc1cc3c(ccc4ccccc43)cc12 was tested. Which outcome did it give?
Answer: The outcome was “inactive”.

Question: With NC(CO)(CO)CO as the molecule, how does the outcome read?
Answer: The outcome was “inactive”.

Question: For CO[Si](OC)(OC)c1ccccc1, which outcome is on record?
Answer: Its outcome is “inactive”.

Question: How did the outcome turn out when CC1=NN(c2cc(S(=O)(=O)O)ccc2Cl)C(=O)C1N=Nc1ccccc1 (configuration not stated) was run?
Answer: The outcome was “inactive”.

Question: How did the outcome turn out when CC=C1CC2C=CC1C2 (configuration not stated) was run?
Answer: Its outcome is “inactive”.

Question: With C=C1C2CCC(C2)C1(C)C (configuration not stated) as the molecule, how does the outcome read?
Answer: Its outcome is “inactive”.

Question: Which outcome does the source give for CCN(CCC#N)c1ccc(N=Nc2c(Cl)cc([N+](=O)[O-])cc2Cl)cc1 here?
Answer: The outcome was “inactive”.

Question: How did the AC50 turn out when Cc1ccc(C(C)c2ccc(C)c(C)c2)cc1C was run?
Answer: Its AC50 is 0.000413 µM (active).

Question: How did the outcome turn out when O=C1C(N(CO)C(=O)NCO)N(CO)C(=O)N1CO (configuration not stated) was run?
Answer: Its outcome is “inactive”.

Question: For CCCCCc1ccc(Cl)cc1, which outcome is on record?
Answer: Its outcome is “inactive”.

Question: Which outcome does the source give for CCCCC(CC)CCC(CC(C)C)OS(=O)(=O)O (configuration not stated) here?
Answer: Its outcome is “inactive”.

Question: How did the outcome turn out when Oc1ccc(Cl)cc1Cc1cc(Cl)ccc1O was run?
Answer: The outcome was “inactive”.

Question: For CN(C)c1ccc(C(=N)c2ccc(N(C)C)cc2)cc1, which outcome is on record?
Answer: The outcome was “inactive”.

Question: With O=C(c1ccccc1)C1CCC1 as the molecule, how does the outcome read?
Answer: The outcome was “inactive”.

Question: With O=C(C=Cc1ccccc1)OCc1ccccc1 as the molecule, how does the AC50 read?
Answer: Its AC50 is 22.9 µM (active).

Question: How did the outcome turn out when O=C(C(Cl)Cl)N1CCOC12CCCCC2 was run?
Answer: The outcome was “inactive”.

Question: Which outcome does the source give for C=CC(=O)NC(C)(C)CS(=O)(=O)O here?
Answer: Its outcome is “inactive”.

Question: CCCCCCCCCCOS(=O)(=O)O was tested. Which outcome did it give?
Answer: The outcome was “inactive”.

Question: OC1CCCC1 was tested. Which outcome did it give?
Answer: The outcome was “inactive”.

Question: How did the outcome turn out when O=S(=O)(O)c1ccccc1C=Cc1ccc(-c2ccc(C=Cc3ccccc3S(=O)(=O)O)cc2)cc1 was run?
Answer: The outcome was “inactive”.

Question: How did the outcome turn out when CCOC(=O)CC was run?
Answer: Its outcome is “inactive”.

Question: CCCCC/C=C\CCC=O was tested. Which outcome did it give?
Answer: Its outcome is “inactive”.

Question: How did the outcome turn out when O=S1(=O)OC(c2ccc(O)cc2)(c2ccc(O)cc2)c2ccccc21 was run?
Answer: The outcome was “inactive”.

Question: O=c1cc(-c2ccccc2)oc2ccccc12 was tested. Which outcome did it give?
Answer: The outcome was “inactive”.

Question: For CCCCCCCC[N+](C)(CCCCCCCC)CCCCCCCC, which outcome is on record?
Answer: The outcome was “inactive”.

Question: With CC(=O)OC(C)C as the molecule, how does the outcome read?
Answer: The outcome was “inactive”.

Question: O=C1CCCC1 was tested. Which outcome did it give?
Answer: Its outcome is “inactive”.
